This is part of a sample that, as a whole, favours compounds with a hit. Of some 83,000 tested, about 20% had one in any assay.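 Interpretation: 100, growth as untreated; towards 0, rising growth inhibition; 0, no net growth; 0 to -100, cell death. Compounds scoring below 10 were considered active.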 The source made the active and inactive calls.
Assays:
Test in all cases: NCI-60 one-dose screen, 48 h (100 = growth as untreated, 0 = no growth, -100 = all killed)
Details in all cases: 10 µM unless noted
[1] = tested on: NCI-H23 lung
[2] = tested on: NCI-H226 lung
[3] = tested on: NCI-H322M lung
[4] = tested on: HOP-62 NSCLC
[5] = tested on: NCI-H460 lung
[6] = tested on: HOP-92 NSCLC
[7] = tested on: NCI-H522 lung
[8] = tested on: A549/ATCC NSCLC
[9] = tested on: 786-0 renal
[10] = tested on: COLO 205 colon
[11] = tested on: DU-145 prostate
[12] = tested on: K-562 leukemia
[13] = tested on: MALME-3M melanoma
[14] = tested on: MDA-MB-231 breast
[15] = tested on: RXF 393 renal
[16] = tested on: SF-268 CNS
[17] = tested on: SF-295 CNS
[18] = tested on: SF-539 CNS
[19] = tested on: UACC-257 melanoma
[20] = tested on: M14 melanoma

Measured: growth

COCCn1cc(-c2csc(-c3c[nH]c4ccc(F)cc34)n2)c2cccnc21
active: [7] -11.7% | [12] 8.38%
inactive: [1] 34.8% | [2] 57.5% | [3] 63.2% | [4] 44% | [5] 15.1% | [6] 38% | [8] 22.1% | [9] 40.4% | [10] 11.5% | [11] 64.6% | [13] 45% | [14] 27.5% | [15] 65% | [16] 46.5% | [17] 16.1% | [18] 46.8% | [19] 36.5% | [20] 13.2%

COC12C=C/C(=C(/C(=O)OCCSc3ccnn3C)C(=O)CCCCCCCCC3(OC)C=C/C(=C(/C(=O)OCCSc4ccnn4C)C(=O)CCCCCCCC1)O3)O2
inactive: [3] 11.6% | [4] 27.9% | [11] 23% | [16] 16% | [19] 40.3%
active: [1] -44% | [2] -53.6% | [5] 3.85% | [6] -18.9% | [7] -17.3% | [8] 5.51% | [9] -29.2% | [10] -41.7% | [12] 1.16% | [13] -32.2% | [14] -11% | [15] -79.1% | [17] -3.35% | [18] -0.264% | [20] -3.79%

Cn1cc(-c2csc(-c3cn(CCCN4CCOCC4)c4ccc(F)cc34)n2)c2cccnc21
active: [12] 0.484%
inactive: [1] 63.7% | [2] 51.9% | [3] 79% | [4] 71.7% | [5] 41% | [6] 40.8% | [7] 49.5% | [8] 66.1% | [9] 57.4% | [10] 51.3% | [11] 80.3% | [13] 87.4% | [14] 25.1% | [15] 36.1% | [16] 66.6% | [17] 11.2% | [18] 57.6% | [19] 78.5% | [20] 46.2%

CC(C)(C)OC(=O)CN1CCc2c(sc3ncnc(N4CCN(c5ccc(F)cc5)CC4)c23)C1
inactive: [1] 88.2% | [2] 73.1% | [3] 83.6% | [4] 93.2% | [5] 88.6% | [6] 84% | [7] 82% | [8] 90.3% | [9] 81.8% | [10] 86.4% | [11] 90.1% | [12] 87.7% | [13] 90.6% | [14] 75.7% | [15] 92.2% | [16] 81.9% | [17] 104% | [18] 81.6% | [19] 97.7% | [20] 98.4%

CCCCCCCCCCCCCCCCCCOc1ccccc1CC(=O)NCC[N+](C)(C)C
inactive: [1] 51.6% | [2] 61.6% | [3] 66.9% | [5] 22.5% | [8] 40.8% | [9] 16.2% | [11] 44.3% | [12] 25.9% | [13] 78.8% | [14] 46.7% | [16] 24.2% | [17] 52.1% | [18] 46.4% | [19] 93.8% | [20] 33.7%
active: [4] 5.94% | [6] -5.43% | [7] 7.44% | [10] -85.2% | [15] -39.7%

CC[C@H](Nc1nc(N)nc(C)c1C#N)c1nc2cccc(CN(C)c3ncc(C(=O)NO)cn3)c2c(=O)n1-c1ccccc1
active: [3] 5.95% | [6] -28.3% | [7] -45.2% | [10] -55.8% | [12] 8.69% | [13] 8.44% | [14] -12.6% | [15] -61% | [17] -8.31% | [18] 8.35% | [19] -20.8% | [20] 9.1%
inactive: [1] 11.6% | [2] 24.3% | [4] 11.4% | [5] 10.8% | [8] 27.4% | [9] 11.9% | [11] 18.5% | [16] 12.1%

CCN(CC)CCCNc1cc(OC)c(OC)c2cccnc12
active: [1] 7.1%
inactive: [2] 110% | [3] 85.1% | [4] 58.3% | [5] 23.4% | [6] 84.7% | [7] 20.9% | [8] 56.4% | [9] 43.4% | [10] 98.4% | [11] 90.3% | [12] 66.2% | [13] 90.3% | [14] 74.2% | [15] 113% | [16] 66.1% | [17] 79.5% | [18] 55.7% | [19] 67% | [20] 48%

CC1(/C=C/c2ccc(-c3ccccc3)cc2)CCn2cnc3ncnc(c32)N1O (stereo not given)
inactive: [1] 13% | [2] 17% | [3] 26.9% | [4] 19.6% | [6] 52.3% | [7] 26% | [8] 15.6% | [10] 28% | [11] 21.4% | [12] 14.9% | [13] 23.3% | [14] 53.9% | [16] 16.6% | [17] 13.3% | [19] 10.7%
active: [5] 3.93% | [9] 1.88% | [15] 5.19% | [18] 1.19% | [20] -2.25%

O=C(O)CCCCCCCCCCN1C(=O)/C(=C2/C(=O)N(CC(=O)O)c3ccc(Br)cc32)SC1=S
inactive: [1] 92.8% | [2] 98.1% | [3] 97% | [4] 102% | [5] 105% | [6] 80.7% | [7] 90.1% | [8] 92% | [9] 54.7% | [10] 110% | [11] 106% | [12] 69.6% | [13] 96.9% | [14] 92.3% | [15] 113% | [16] 96.9% | [17] 103% | [18] 104% | [19] 97.9% | [20] 96.3%

C/C(=N\Nc1ccccc1)c1ccc(NC2=CC(=O)c3ccccc3C2=O)cc1
active: [13] -65%
inactive: [1] 21.4% | [2] 80.8% | [3] 79% | [4] 46.1% | [5] 23.5% | [6] 113% | [7] 42.9% | [8] 48.5% | [9] 94.1% | [10] 88.2% | [11] 50.7% | [12] 19.4% | [14] 62.4% | [15] 92.1% | [16] 64.4% | [17] 55.2% | [18] 92.9% | [19] 67.9% | [20] 26.3%

CC(C)CCC[C@@H](C)[C@H]1CC[C@H]2[C@@H]3CC=C4c5sc(Nc6cc(C(F)(F)F)cc(C(F)(F)F)c6)nc5CC[C@]4(C)[C@H]3CC[C@]12C
inactive: [1] 93.4% | [2] 104% | [3] 99.1% | [4] 81.9% | [5] 105% | [6] 79% | [7] 101% | [8] 92.1% | [9] 110% | [10] 99.8% | [11] 104% | [12] 101% | [13] 94.8% | [14] 108% | [15] 107% | [16] 101% | [17] 104% | [18] 98% | [19] 99.2% | [20] 98.6%

c1ccc(Nc2nc3c(s2)CCc2c[nH]cc2-3)nc1
active: [7] -49.9%
inactive: [1] 91.1% | [2] 74.7% | [3] 90.5% | [4] 92.7% | [5] 100% | [6] 88.9% | [8] 91.6% | [9] 105% | [10] 98.4% | [11] 103% | [12] 66.3% | [13] 92.5% | [14] 82.7% | [15] 104% | [16] 92.5% | [17] 107% | [18] 106% | [19] 88.7% | [20] 102%

CCOC(=O)c1nnn(Cc2cc(=O)oc3ccc(O)cc23)c1C
inactive: [1] 101% | [2] 99.6% | [3] 105% | [4] 102% | [5] 99.3% | [6] 103% | [7] 97.1% | [8] 98.6% | [9] 103% | [10] 105% | [11] 115% | [12] 103% | [13] 103% | [14] 105% | [15] 113% | [16] 108% | [17] 97.7% | [18] 102% | [19] 105% | [20] 100%

CN(C)c1ccc(CNCCO)cc1
inactive: [1] 107% | [2] 91.9% | [3] 104% | [4] 76.3% | [5] 105% | [6] 75.1% | [7] 43.5% | [8] 76% | [9] 86.1% | [10] 85.7% | [11] 105% | [12] 97.9% | [13] 103% | [14] 110% | [15] 113% | [16] 101% | [17] 103% | [18] 97.5% | [19] 85.4% | [20] 96.7%

Nc1ccc(Br)cc1C(F)(F)F
inactive: [1] 95.3% | [2] 105% | [3] 119% | [4] 102% | [5] 111% | [6] 104% | [7] 103% | [8] 102% | [9] 105% | [10] 102% | [11] 116% | [12] 97.1% | [13] 114% | [14] 103% | [15] 116% | [16] 108% | [17] 119% | [18] 97% | [19] 104% | [20] 106%

COC(=O)/C(CCC=C(C)C)=C1\[C@@H](OC(C)=O)C[C@@]2(C)[C@H]1C/C(=N/O)[C@H]1[C@@]3(C)CC/C(=N\O)[C@@H](C)[C@@H]3CC[C@@]12C
inactive: [1] 99.5% | [2] 96.8% | [3] 109% | [4] 105% | [5] 105% | [6] 95.4% | [8] 94% | [9] 96.3% | [10] 106% | [11] 106% | [12] 83.6% | [13] 119% | [14] 86.5% | [15] 104% | [16] 89.1% | [17] 101% | [18] 89.4% | [19] 118% | [20] 98.6%
active: [7] -57.1%
